Only some compounds are listed: those with a hit (about 12% of all), similar ones and a draw of the others.
NS1 inh – inhibitors of influenza NS1 protein function; AID 2326; 0.4% of 270,000 active; Potency, µM (highest dose often 46.1 µM), for inactives: at the top dose activity, positive = more growth; also: potency is read from the fitted curve at half-maximal effect; actives are rising curves; nearly all actives have a fitted effect of over 50% in size
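S. cerevisiae expressing influenza A NS1, grown in glucose, washed, then diluted 1:100 into pH 6.0 -URA galactose medium with 23 nl compound. Growth recovery read as OD600; NS1-free strain serves as control.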
SARS PLpro yeast – SARS-CoV PLP inhibition in yeast; S. cerevisiae expressing SARS-CoV PLpro, growth rescue; Potency, µM (series often up to 32.9 µM), for the others: top-dose activity, positive = growth rescue, actives largely listed as activators; AID 485353; 0.19% of 330,000 active; also: potency is read from the fitted curve at half-maximal effect; 0% is about no effect; nearly all actives have a fitted effect of over 55% in size
Cycloheximide cs – affects cycloheximide protein synthesis inhibition readout, counter-screen; cell reporter, cycloheximide protein synthesis inhibition counterscreen; max response, %; 12% of 300,000 active; AID 2314; in the data active = max response mostly above about 13%, no sharp cut-off; inactive = mostly below about 14%; also: read at 38.3 µM for the half of the compounds with a filed dose; 0% is about no effect
Shiga inhibitor – inhibitors of Shiga toxin in Vero cells | 9.2% of 290,000 active | AID 2315 | inhibition, % at 38.7 µM | Vero cells, Shiga toxin protein synthesis inhibition reporter; in the data active = inhibition mostly above about 28%, no sharp cut-off; inactive = mostly below about 43%; also: 0% is about no effect
Active calls of the source: *; u = inconclusive; x = no result given. Unless noted, calls follow the shape of the full dose curve.

SMILES	NS1 inh	SARS PLpro yeast	Cycloheximide cs	Shiga inhibitor
CC(C)(C)c1ccc(C(=O)NC(=S)N2CCOCC2)cc1	1%	4%	46*	92*
Cc1ccc(C2=NN(S(C)(=O)=O)C(c3cccs3)C2)cc1 (centres undefined)	1%	1%	35*	178*
CC1CCCN(CC(=O)NC(=O)NC2CCCCC2)C1 (centres undefined)	x	-1%	x	x
COc1ccc(NC(=O)/C=C/c2ccc(F)cc2)cn1	-29%	-28%	51*	108*
CCCCN1CC(COCc2ccccc2)Oc2ccccc2S1(=O)=O (centres undefined)	x	-6%	x	x
Cc1ccc(N=C2NC(=O)/C(=C/c3cccn3C)S2)cc1C	7%	0%	32*	66*
FC(F)(F)c1ccc2c(c1)nc1n2CCCC1	-174%	-47%	22*	13
COc1ccc(C2CC(c3cccs3)=NN2C(=S)Nc2ccccc2)cc1OC (centres undefined)	-5%	-17%	-1	11
Cc1cc(NC(=O)c2ccccc2F)on1	14%	3%	42*	67*
CCOC(=O)N1C(COCc2ccccc2)C=CCS1(=O)=O (centres undefined)	x	x	78*	181*
COc1ccc(C(=O)Nc2ccc(N3CCOCC3)cc2)cc1OC	-5%	-3%	-1	35
COC(=O)C1=C(C)NC=C([N+](=O)[O-])C1c1ccc(OC)cc1 (centres undefined)	2%	4%	-3	-2
CCc1ccnc(NC(=O)NS(=O)(=O)c2ccc(C)cc2)c1	1%	1%	16*	23
O=C(Nc1ccc2c(c1)CCC2)c1ccccc1	9%	-59%	31*	48*
C/C(=N/NC(=O)CNC(=O)COc1ccccc1)c1ccc(Cl)cc1	15%	14%	12	-3
COc1cccc(/C=C/C(=O)Nc2ccc(OC)nc2)c1	-43%	-48%	30*	88*
Cc1csc(NC(=O)C2CCCCC2)n1	-1%	-1%	24*	x
Cc1ccc(-c2noc(C3CCCN(C(=O)c4ccc(Cl)cc4)C3)n2)o1 (centres undefined)	-17%	-5%	36*	37
COCCCNC(=O)C1CCN(c2nc(C)cc(C)n2)CC1	1%	-6%	-5	1
O=C(Nc1ccc(C(=O)N2CCCCC2)cc1)C1=CSCCO1	-5%	-7%	28*	84*
CN(CC1COc2ccccc2O1)C(=S)NC1CCCCC1 (centres undefined)	-8%	-2%	25*	59*
Cc1cccc(C(=O)Nc2cccc(C(=O)N3CCOCC3)c2)c1	0%	3%	19	9
CSc1nc(N)nc(SCC(=O)Nc2ccc(Cl)cc2)c1C#N	5%	12%	20*	43*
Cc1cc(-c2nnc3n2CCCCC3)c(C)n1-c1ccccc1	-5%	-3%	12	91*
CCc1nnc(NC(=O)C2CC(=O)N(C3CCCCC3)C2)s1 (centres undefined)	1%	-1%	-3	-7
SMILES	NS1 inh	SARS PLpro yeast	Cycloheximide cs	Shiga inhibitor
N#Cc1ccc(Oc2c(Cl)cncc2Cl)cc1	-3%	-2%	-5	-8
OC(COc1ccccc1)CN1CCOCC1 (centres undefined)	7%	5%	-1	9
O=C1/C(=C/c2cccc(F)c2)Oc2cc(O)ccc21	-88%	-12%	22*	40*
CCN(C(=O)CSc1nnc(-c2ccc3c(c2)OCO3)o1)C1CCS(=O)(=O)C1 (centres undefined)	x	-3%	x	x
Cc1ccccc1/C=C/C12NC(=O)CN1c1ccccc1C2(C)C (centres undefined)	-8%	0%	24*	63
CCCCn1c(SCC(=O)Nc2cc(C)on2)nnc1-c1cccs1	0%	2%	1	-5
Cc1c(C(=O)NCC(C)C)sc2nc(-c3ccc(F)cc3)cn12	1%	-2%	21*	23
CCCNC(=O)C/C(C)=N/NC(=O)C(=O)Nc1ccccn1	0%	0%	26*	29
O=C(NCCNc1ccc([N+](=O)[O-])cc1)c1ccc(Cl)cc1	x	-4%	-3	25
O=C(COC(=O)c1ccc(S(=O)(=O)NCc2ccco2)cc1)c1ccccc1	-2%	11%	-1	17
COc1ccc(S(=O)Cc2ccc(C(=O)NCc3cccc(OC)c3)o2)cc1 (centres undefined)	-3%	u	-2	-2
CN1CCN(/C=N/c2sc3c(c2C#N)CCCCC3)CC1	1%	u	46*	89*
Cc1ncsc1C(=O)Nc1nc2c(s1)CCCC2	-16%	-7%	62*	106*
O=C(NOCc1ccccc1)c1ccc(Cl)cc1Cl	x	0%	x	x
COc1ccccc1OCCCn1c(=O)sc2ccccc21	-24%	-3%	28*	103
CN(C)c1ccc(/C=C(/NC(=O)c2ccccc2Cl)C(=O)NCCN2CCOCC2)cc1	-16%	u	9	-9
CC(=O)Oc1ccc2occ(-c3ccccc3)c2c1	-133%	-23%	25*	125*
CC(=NC1CC1)C1=C(O)c2ccccc2C1=O	-58%	-1%	50*	55*
O=C(NC(Cc1c[nH]c2ccccc12)C(=O)OCC(=O)c1cccc2ccccc12)c1cccs1 (centres undefined)	23%	2%	5	-2
CCCN(C(=O)c1cn(-c2ccccc2)nc1-c1ccc(OC)cc1)C1CCS(=O)(=O)C1 (centres undefined)	x	0%	x	x
COc1ccc(/C=C/C(=O)NC(=S)Nc2ccc(S(N)(=O)=O)cc2)cc1OC	23%	-2%	-2	x
CCOC(=O)c1c(C)c(C(=O)Nc2ccc(N(C)C)cc2)c(C)n1CC	-20%	u	22*	51
O=C(CSC1=NCCN1)Nc1ccccc1	1%	x	x	x
O=C(O)CCCNC(=O)CCCNC(=O)C(c1ccccc1)c1ccccc1	-3%	8%	-2	-12
CCN(Cc1ccncc1)C(=O)c1ccccc1NS(=O)(=O)c1ccc(Br)cc1	-4%	-1%	-2	1
SMILES	NS1 inh	SARS PLpro yeast	Cycloheximide cs	Shiga inhibitor
Cc1ccc(C(=O)CSc2n[nH]c(C)n2)cc1	-15%	0%	30*	86*
O=C(CCS(=O)(=O)c1ccccc1)Nc1ccc(-c2nc3ccccc3s2)c(O)c1	3%	-18%	44*	48*
Cc1ccc(C)c(NC(=S)c2nc3ccccc3s2)c1	2%	-4%	26*	42*
O=C1CN(C(=O)c2cc3ccccc3oc2=O)C(c2ccc(F)cc2)c2cc(Br)ccc2N1 (centres undefined)	30%	-2%	-2	-1
CCC(C)c1ccc(NC(=O)C/C(C)=N/NC(=O)c2cnccn2)cc1 (centres undefined)	18%	0%	24*	48*
Cc1c2cnn(CC(=O)NCCCN3CC(C)CC(C)C3)c(=O)c2c(C)n1Cc1ccccc1Cl (centres undefined)	-5%	3%	-1	-6
CC1=NN(c2nc(-c3ccc(C)cc3)cs2)C(=O)C1N=Nc1cccc(O)c1 (centres undefined)	x	13%	9	15
Cc1cc2c(s1)c1cnn(Cc3c(F)c(F)cc(F)c3F)c(=O)c1n2C	x	x	7	16
CCOC(=O)N1CCN(C(=O)CSc2nnc(-c3ccc(Cl)s3)o2)CC1	4%	-7%	-4	-8
Cc1cccc(CSc2nnc([C@@H]3CCCN3)o2)c1	4%	-1%	11	-2
O=S(=O)(Nc1ccc(O)c(Sc2nc3ccccc3s2)c1)c1ccc(F)cc1	-28%	-26%	9	-16
O=C1C2CC=CCC2C(=O)N1c1ccc(NCCc2ccc(O)cc2)c([N+](=O)[O-])c1 (centres undefined)	-5%	-25%	33*	63*
COc1cccc(CNC(=O)C(NS(=O)(=O)c2ccc3c(c2)CCN3C(C)=O)C(C)C)c1 (centres undefined)	-3%	1%	24*	29
O=C(COc1ccccc1Br)NC1CC1	9%	2%	15*	67
O=C(NN=Cc1c(O)ccc2ccccc12)c1ccc2c(c1)OCO2	x	1%	x	x
COc1nc(Nc2cccc(F)c2)nc(OC)n1	-8%	4%	20*	x

Screens as filed in PubChem BioAssay.
